# Reference: PubChem BioAssay (NCI)
# About 79,000 compounds went through this panel and 15% of them were active in at least one assay; those are over-represented in the sample as a whole. Unmarked numbers belong to inactive results. Cut-off read from the data, not from the text of the source: active = growth inhibition above about 70%; inactive = the rest.
# Assay: NCI Yeast Anticancer Drug Screen. Data for the cln2 rad14 strain (AID 165);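 note: 0% = growth equal to vehicle treated cultures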
# Settings: S. cerevisiae cln2 rad14 strain, at 50.0 µM, active compounds read high
# Method in brief: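 Readout is yeast growth inhibition versus vehicle-treated controls, using a strain with cln2 and rad14 alterations exposed to compound.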
row,SMILES,growth inhibition [%]
1,COC(=O)CCCCC1=CCC2C(=O)C=C(O)C2C1 (stereo not given),-2.5
2,O=C1Cc2ccccc2C(=O)O1,-22.1
3,O=c1cc(-c2ccccc2)[nH]c(=S)[nH]1,-24.8
4,O=C(O)c1cc([N+](=O)[O-])ccc1Cl,21
5,CCN1C(=O)/C(=C/C=C/N(C)c2ccccc2)SC1=S,9.05
6,CN(C)c1nc2c([nH]1)c(=O)n(C)c(=O)n2C,5.2
7,COc1ncnc2c1cnn2C,-35.1
8,CC1(O)CCCCC1O (stereo not given),-20.9
9,CCc1ccc(/C(C#N)=C/C=C/c2ccccc2)cc1,-2.9
10,C=CCOC(=O)C(=O)OCC=C,1.95
11,COC1=CC(=O)c2nc(Cl)ccc2C1=O,-1
12,Cc1cc(=O)[nH]c(NN=C2CCCC2)n1,-2.6
13,CSc1[nH]c(=O)ncc1F,-4.15
14,CCC(C)(C)C1CCC(O)CC1 (stereo not given),-53.5
15,S=c1nn[nH]c2ccccc12,8.1
